Bioassay records: PubChem BioAssay, several laboratories
CYP2C19 activ = cytochrome P450 2C19 (human) activation. P33261. recombinant CYP2C19, luciferin-H EGE luminescence; active compounds read high; 0 = fully inhibited enzyme, 1 = untreated enzyme. activation factor at 5 µM. 96,000 tested, under 10 active;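 active means activation factor of at least 2 at 5 µM in the primary screen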
Target sequence (P33261 whole entry, looked up): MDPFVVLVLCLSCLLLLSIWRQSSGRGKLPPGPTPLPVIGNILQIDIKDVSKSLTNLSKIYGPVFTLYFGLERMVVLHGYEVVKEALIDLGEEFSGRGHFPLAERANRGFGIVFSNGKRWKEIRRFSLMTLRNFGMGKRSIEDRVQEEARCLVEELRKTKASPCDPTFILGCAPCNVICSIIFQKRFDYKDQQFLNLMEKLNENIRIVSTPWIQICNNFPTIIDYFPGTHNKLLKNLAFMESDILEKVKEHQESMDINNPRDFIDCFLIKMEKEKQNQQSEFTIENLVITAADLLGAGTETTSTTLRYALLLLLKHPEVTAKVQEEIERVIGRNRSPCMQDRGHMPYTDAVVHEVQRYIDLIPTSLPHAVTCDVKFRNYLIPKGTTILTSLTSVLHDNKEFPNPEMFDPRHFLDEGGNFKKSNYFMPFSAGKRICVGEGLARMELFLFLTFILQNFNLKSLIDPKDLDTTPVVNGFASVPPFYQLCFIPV
Cav3 T inh = human Cav3.2 channel inhibition, primary screen; O95180; Cav3.2-expressing cells, Fluo-4 calcium fluorescence FDSS; active compounds read low; B-score at 10 µM; 4% of 100,000 active; AID 449739;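 active means single-dose well whose peak fluorescence ratio is a statistical outlier from its plate by either plate-standardised score or position-corrected B-score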
CYP2C19 inhib = inhibitors of human CYP2C19. CYP2C19 Supersomes, luciferin-H EGE luminescence, 30 min. 21% of 96,000 active. AID 778. P33261. inhibition, % at 5 µM;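 active means CYP2C19 inhibition above a set limit at 5 µM in the primary screen, cut at about 50% in these data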
CYP2C9 activ = activators of human CYP2C9; recombinant CYP2C9, luciferin-H conversion, luminescence; active compounds read high; factor 1 = untreated enzyme, 0 = blocked; AID 1024; P11712; activation factor at 5 µM; 1.4% of 96,000 active;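 active means activation factor of 2 or more for CYP2C9 at a 5 µM dose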
CYP2C9 inhib = human CYP2C9 inhibition; P11712; CYP2C9 Supersomes, luciferin-H conversion, luminescence; inhibition, % at 5 µM; 20% of 96,000 active; AID 777;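 active means blocking of liver enzyme CYP2C9 beyond about 50% at 5 µM, limit read from the data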
Pyk2 oligo antag = blocks oligomerization of human Pyk2 in cells. Q14289. Q293 cells, Pyk2 FERM NanoBiT luminescence; active compounds read low. z-score (the deposit names both 25 µM and 10 µM). 0.83% of 99,000 active. AID 1347419;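 active means Z-score of -3 or lower, scaled per plate to the spread of control and sample wells; inactive means z-score above -3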;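 further: negative z-score means lost luminescence so less FERM oligomerization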
Of the large screens only hits and unclear results are named; the others gave an inactive call. Compounds with a hit are over-represented: about 27% of the library has one in this group of screens.

CC(C(=O)N1CCC(C(N)=O)CC1)N(c1ccc(Oc2ccccc2)cc1)S(C)(=O)=O (centres undefined)	none
CSCc1c(C(=O)NC2CCCc3ccccc32)oc2ccccc12 (centres undefined)	CYP2C9 inhib 55
Cc1ccccc1C(=O)/C=C1\NC(=O)CS1	none
Cc1ccc(S(=O)(=O)n2nc(-c3ccc(Cl)cc3)nc2NCc2ccco2)cc1	Cav3 T inh -6.6, CYP2C19 inhib 67.7
CCOC(=O)CSc1nc2c(sc3ccccc32)c(=O)n1CCCN1CCOCC1	CYP2C9 inhib 55.1
CCO/C(C)=N/n1c2nc3ccccc3nc2c2c(=O)n(Cc3ccccc3Cl)c(C)nc21	CYP2C9 inhib 53
O=C(NCc1ccco1)C(c1cccnc1)N(C(=O)Cn1nnc2ccccc21)c1ccccc1 (centres undefined)	CYP2C19 inhib 51
COc1cc(S(=O)(=O)N2CCN(c3ccccc3F)CC2)ccc1Cl	CYP2C19 inhib 99.4, CYP2C9 inhib 89.5, Pyk2 oligo antag -3.05
O=C(NNC(=O)c1cccnc1SCc1cccc([N+](=O)[O-])c1)c1ccccn1	none (no result: CYP2C19 activ, Cav3 T inh, CYP2C19 inhib, CYP2C9 activ, CYP2C9 inhib)
CCOc1ccccc1Nc1nc(N)nc(CN(C)C2CCCCC2)n1	none
CCCCC(=O)Oc1ccccc1C1SCc2cc(C)c(C)cc2CS1	none
COc1ccc(OC)c(S(=O)(=O)N(C)CC(=O)N2CCN(c3ccccc3F)CC2)c1	CYP2C19 inhib 76, CYP2C9 inhib 68
O=C(NC12CC3CC(CC(C3)C1)C2)N1CCC(n2nnc3ccccc32)CC1	CYP2C19 inhib 78.3
Cc1nc(-c2ccccc2)sc1C(N)=O	none
CCC1CCc2c(sc(NC(=O)c3ccco3)c2C(N)=O)C1 (centres undefined)	none (no result: CYP2C19 activ, CYP2C19 inhib, CYP2C9 activ, CYP2C9 inhib)
Cc1ccc(SCCNS(=O)(=O)c2ccc3c(c2)OCCO3)cc1	Cav3 T inh -6.9 (no result: CYP2C19 activ, CYP2C19 inhib, CYP2C9 activ, CYP2C9 inhib)
CCOC(=O)c1c(/N=C/N(C)C)sc(C(=O)OC)c1C	CYP2C19 inhib 78
CCOC(=O)C1CCN(C(=O)CSCc2nc(-c3ccc(OCC)cc3)oc2C)CC1	CYP2C19 inhib 53.7, CYP2C9 inhib 80.6
Cn1c(C(=O)N2CCCC(C(=O)NCc3ccc4c(c3)OCO4)C2)cc2sccc21 (centres undefined)	none (no result: Pyk2 oligo antag)
CC(=O)n1c2ccccc2c2c1c1ccccc1n2C	none
O=C(Oc1ccc([N+](=O)[O-])cc1)c1cc(-c2ccccc2)nc2ccccc12	none
COC(=O)NNC(=O)c1ccccc1C	none
Cc1c(C(=O)N2CCN(c3ccc(F)cc3)CC2)sc2nc(-c3ccccc3)cn12	none (no result: Cav3 T inh)
COc1cc(/C=C/C(=O)Nc2cc(C(F)(F)F)ccc2Cl)cc(OC)c1OC	Cav3 T inh -5.21
COc1ccc(OCCSc2nnc(-c3ccoc3C)n2C)cc1	CYP2C19 inhib 74, CYP2C9 inhib 72
COc1ccc(-n2c(SCC(=O)Nc3ccc4c(c3)OCO4)nc3c(c2=O)SCC3)cc1	CYP2C9 inhib 58 (no result: Pyk2 oligo antag)
O=C(C1CCCN(S(=O)(=O)c2cccc3cccnc23)C1)N1CCN(c2ccc(F)cc2)CC1 (centres undefined)	CYP2C19 inhib 61 (no result: Pyk2 oligo antag)
CCOc1cc(C=O)ccc1OCCSc1ccc(C)cc1	CYP2C19 inhib 77, CYP2C9 inhib 70
Cc1occc1C(=O)Nc1cccc2ccccc12	none (no result: CYP2C19 activ, CYP2C19 inhib, CYP2C9 activ, CYP2C9 inhib)
Cc1ccc2[nH]c(SCC(=O)N3CCOCC3)nc2c1C	CYP2C19 inhib 81
O=C(Cc1c(F)c(F)c(F)c(F)c1F)OC12CC3CC(C1)C(=O)C(C3)C2	CYP2C19 inhib 72
NC(=O)c1cnn2c1NC(c1ccc(F)cc1)CC2C(F)(F)F (centres undefined)	CYP2C19 inhib 61.6, CYP2C9 inhib 54.5
COc1nnnc2c1sc1nc(N3CCOCC3)c3c(c12)CC(C)(C)OC3	none (no result: Cav3 T inh, Pyk2 oligo antag)
Cc1cccc(-n2cnc(C(=O)N/N=C/c3ccccc3)c2)n1	none
CCCCn1c(Cc2ccccc2)nnc1SCC(=O)N1CCOCC1	none (no result: CYP2C19 activ, CYP2C19 inhib, CYP2C9 activ, CYP2C9 inhib)
CN1C=CC=C/C1=C(\C#N)c1nc2ccccc2[nH]1	none
COc1cccc(/C=N/n2c(N)c(S(=O)(=O)c3cccs3)c3nc4ccccc4nc32)c1	none
Cc1[nH]n(-c2ccc([N+](=O)[O-])cc2)c(=O)c1C=NCCN1CCN(C(=O)c2ccccc2)CC1	CYP2C19 inhib 59, CYP2C9 inhib 65
Cc1ccc(NCc2ccccc2O)cc1	CYP2C19 inhib 65.8
COc1ccc(S(=O)(=O)N2CCN(c3nc4ccccc4nc3-n3nc(C)cc3C)CC2)cc1	CYP2C9 inhib 58.9 (no result: Pyk2 oligo antag)
CCCC(=O)NC(=S)Nc1ccc(S(=O)(=O)Nc2ccc(OCC)cc2)cc1	none (no result: CYP2C19 activ, Cav3 T inh, CYP2C19 inhib, CYP2C9 activ, CYP2C9 inhib)
NS(=O)(=O)c1ccc(S(=O)(=O)N2CCCC2)cc1	none
Cn1c(O)c(C=Nc2ccc(Cc3ccncc3)cc2)c(=O)n(C)c1=O	CYP2C19 inhib 87.8, CYP2C9 inhib 73.4 (no result: Cav3 T inh, Pyk2 oligo antag)
CC(C)n1c(N2CCN(C(=O)c3cccs3)CC2)nc2ccccc21	CYP2C19 inhib 51, CYP2C9 inhib 58 (no result: Cav3 T inh)
O=C(c1ccc(Cn2cc(Br)cn2)o1)N1N=C(C(F)F)CC1(O)C(F)F (centres undefined)	CYP2C19 inhib 73.6, CYP2C9 inhib 93.4
O=C(CSc1nnc(-c2ccco2)n1CC1CCCO1)NC1CCCC1 (centres undefined)	CYP2C19 inhib 53.9
COc1ccc(C2CN=NC23CCCc2ccccc2C3=O)cc1 (centres undefined)	Cav3 T inh -4.2, CYP2C19 inhib 59
CCOCCc1nnc(NC(=O)COC)s1	none
CCS(=O)c1ccccc1C(=O)O (centres undefined)	none
CCn1c(=O)cc(SCC(=O)N2CCCCC2)c2ccccc21	none
O=C(NC1CCCCCC1)C1CCCN(S(=O)(=O)c2cnc[nH]2)C1 (centres undefined)	CYP2C19 inhib 83.3 (no result: Pyk2 oligo antag)
Fc1ccc(CNc2ccc(CNc3ncn[nH]3)cc2)cc1	CYP2C19 inhib 64.0
CN(C)S(=O)(=O)c1ccc(C(=O)Nc2ccc(CCC(=O)N3CCCC3)cc2)cc1	CYP2C9 inhib 59
N#Cc1c(N)oc(-c2ccc3c(c2)OCO3)c1-c1ccc2c(c1)OCO2	CYP2C19 inhib 95.6, CYP2C9 inhib 86.8
COc1ccccc1NC(=O)CSc1nnc(-c2ccccc2)o1	CYP2C19 inhib 59 (no result: Pyk2 oligo antag)
CC(=O)Nc1ccc(NC(=O)Oc2ccccc2)cc1	none
COc1cccc(C(=O)N(Cc2ccc(N(C)C)cc2)C2CCS(=O)(=O)C2)c1 (centres undefined)	none
O=C(NCCc1cccs1)C1CC(c2ccccc2F)=NO1 (centres undefined)	none (no result: CYP2C19 activ, CYP2C19 inhib, CYP2C9 activ, CYP2C9 inhib, Pyk2 oligo antag)
COc1ccccc1OC(=O)c1cc(Cl)nc2ccccc12	CYP2C9 inhib 75
